Bioassay records: PubChem BioAssay, National Center for Advancing Translational Sciences (NCATS)
DT40 TDP1 CPT: qHTS for Inhibitors of human tyrosyl-DNA phosphodiesterase 1 (TDP1): qHTS in cells in presence of CPT | chicken DT40 Tdp1-/-;hTDP1 cells + 20 nM CPT, ATP luminescence, 48 h | Potency, µM (top dose mostly 46.2 µM), for inactives: top-dose activity change, negative = growth inhibition, hits mostly inhibitors | 420,000 compounds, 12% hits; note: nearly all actives have a fitted effect of over 55% in size
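Chicken DT40 Tdp1-/- cells complemented with human TDP1, 400 cells/well, exposed to compounds plus 20 nM camptothecin for at least 48 h at 37 C; viability read as ATP content by CellTiter-Glo luminescence.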
KB-V1 cytotox: qHTS assay for MDR1-selective chemotherapeutics: Primary screen using the drug-selected MDR subline cells KB-V1. Potency, µM (doses to about 46.1 µM), hits mostly cytotoxic. 400,000 compounds, 3.4% hits. AID 1347076, 2019. KB-V1 MDR cells viability, CellTiter-Glo, 72 h; note: nearly all actives have a fitted effect of over 60% in size
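Potencies derive from concentration-effect curves fitted to normalized luminescence (CellTiter-Glo) of KB-V1 cells treated for 72 h at 37 degrees C in phenol-red-free DMEM containing 10% FBS.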
HT1080-NT tox: qHTS for induction of synthetic lethality in tumor cells producing 2HG: qHTS for the HT-1080-NT fibrosarcoma cell line. HT-1080-NT fibrosarcoma viability, CellTiter-Glo ATP luminescence, 48 h. 360,000 compounds, 1.6% hits. Potency, µM (titrated, usually from 46.1 µM), for inactives: top-dose activity, negative = less viability, usual class: cytotoxic;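 note: NT is the 2HG producing partner of a matched IDH1 knockdown line; 0% = DMSO-treated cells and -100% = media-only wells without cells; nearly all actives have a fitted effect of over 55% in size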
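HT-1080-NT; 750 cells/well; 5% FBS RPMI; 48 h compound, 37 degrees C; CellTiter-Glo luminescence; curve fitting and curve-class assignment.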
DT40 TDP1 no CPT: qHTS for Inhibitors of human tyrosyl-DNA phosphodiesterase 1 (TDP1): qHTS in cells in absence of CPT; DT40 Tdp1-/- hTDP1 cells, no CPT, ATP luminescence, 48 h; AID 686978, 2013; 420,000 compounds, 15% hits; Potency, µM (top dose mostly 46.2 µM), inactives show at the highest dose activity change, negative = growth inhibition, actives largely listed as inhibitors; note: nearly all actives have a fitted effect of over 55% in size
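Compound effects on proliferation are scored in DT40 Tdp1-/-;hTDP1 cells in the absence of CPT. ATP levels (CellTiter-Glo luminescence) are recorded after a ≥48 hr, 37 °C incubation.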
HT1080 IDH1KD tx: qHTS for induction of synthetic lethality in tumor cells producing 2HG: qHTS for the HT-1080-IDH1KD cell line; Potency, µM (series often up to 46.1 µM), without a hit: top-dose activity, negative = toxicity, hits mostly cytotoxic; AID 686971, 2013; HT-1080 IDH1 knockdown viability, ATP luminescence, 48 h; 360,000 compounds, 2% hits;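 note: 0% = DMSO wells and -100% = cell-free medium wells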
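After a 2 h attachment period, IDH1KD HT-1080 cells took pin-transferred compound for 48 h at 37 °C; ATP-based luminescence after 10 min room-temperature reagent incubation reported viability.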
KB-3-1 cytotox: qHTS assay for MDR1-selective chemotherapeutics: Primary screen using the parental adenocarcinoma cell KB-3-1; Potency, µM (titrated, usually from 46.1 µM), hits mostly cytotoxic; 400,000 compounds, 1.4% hits; KB-3-1 viability, CellTiter-Glo ATP luminescence, 72 h; note: nearly all actives have a fitted effect of over 60% in size
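Cytotoxicity in the drug-sensitive parental line KB-3-1 was scored as loss of CellTiter-Glo luminescence following 72 h incubation with compound. Values come from curve fitting of normalized concentration-response data.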
Numbers without * were called inactive; i = inactive; u = inconclusive; x = no result shown; ! = a repeat was not active; [ ] = another dose, or the depositor's remark. An excerpt weighted towards active compounds, which were near 19% of everything screened. Calls come from the whole dose curve; as a rule, active = well fitted curve in the direction sought with a large enough effect; inconclusive = small, poorly fitted or top-dose-only effect, or another doubt; inactive = no such curve, though single readings can be large; an effect the other way counts as inactive or inconclusive. Unless noted, % is set by controls: 0 for no effect and ±100 for the full control effect; potency is the fitted concentration of half-maximal effect.

SMILES	DT40 TDP1 CPT	KB-V1 cytotox	HT1080-NT tox	DT40 TDP1 no CPT	HT1080 IDH1KD tx	KB-3-1 cytotox
O=S(=O)(NOCc1ccc(Cl)cc1)c1ccc(Cl)cc1	-17.2%	i	-6.1%	-29.7%	-2.6%	i
COc1cc(OC)c(-c2sc(Nc3ccccc3)n[n+]2-c2ccc(F)cc2)cc1OC	u	i	1.1%	-24.6%	0.1%	i
CC(C)(C)C(=O)N1NC(=Nc2ccccc2)SC1(C)C	-28.1%	i	-4.5%	20.6µM*	-9.6%	i
C/C(=N\Nc1nc2c(s1)CCCC2)c1ccc(Cl)cc1	13µM*	u	23.1µM*	8.2µM*	23.1µM*	u
COc1cc(OC)c(NC(=O)CCn2cccn2)cc1Cl	21.2%	i	x	-3.7%	x	i
CC(=O)C(Sc1nc(-c2ccccc2Cl)nc2c1c(=O)n(C)c(=O)n2C)C(=O)N(C)C (configuration not stated)	u	i	x	u	x	i
COc1cccc(CN2CCC3(CCC(CNC(=O)c4ccco4)O3)CC2)c1OC (configuration not stated)	7.0%[9.04 µM]	x	x	-20.9%	x	x
CNC(=S)N/N=C/c1cc(Br)cc(Br)c1O	u	i	u	u	23.1µM*	i
CCOc1ccc(N(C)S(=O)(=O)c2ccc(C)c(C(=O)Nc3nnc(C4CC4)s3)c2)cc1	-8.5%	i	-6.3%	4.61µM*	-2.7%	i
CCCCC(CC)C(=O)Nc1ncc([N+](=O)[O-])s1 (configuration not stated)	u	u	u	u	18.4µM*	u
COc1ccccc1N(C)S(=O)(=O)c1ccc(C(=O)OCC(=O)N2CCC2)cc1	u	u	u	u	16.4µM*	u
CCc1ccc(NC(=O)CN2CCCN(Cc3cccc(Cl)c3)S2(=O)=O)cc1	u	i	x	-21.4%	x	i
O=C(NN=C1CCCCCCC1)c1ccccn1	0.0%	i	-4.9%	-11.1%	-6.5%	i
COCCNC(=O)c1cnn2c1NC(c1ccco1)CC2C(F)(F)F (configuration not stated)	-2.1%	i	2.9%	0.8%	-0.8%	i
CCOC1=C2CN(S(=O)(=O)c3ccc(C)cc3)[C@H](c3cccc4ccccc34)C[C@H]2C(C#N)(C#N)C(C#N)(C#N)C1	4.11µM*	i	u	5.8µM*	u	i
CN(Cc1nc2ccccc2c(=O)[nH]1)C(=O)c1cc2c(s1)CCCCC2	23.1µM*	i	0.1%	16.4µM*	6.3%	i
O=C(COc1ccc(Cl)cc1Cl)Nc1cccc(-c2ccc(N3CCOCC3)nn2)c1	18.4µM*	i	-0.7%	u	-4.8%	i
O=C(O)C1C2CCC(O2)C1C(=O)Nc1ccc(Br)cc1F (configuration not stated)	-0.4%	i	-5.6%	7.3%	-4.3%	i
CN(C1CCCCC1)S(=O)(=O)c1ccc2[nH]c(=O)oc2c1	1.2%	u	-23.9%	-34.2%	-5.7%	i
O=C(Cn1nnc(-c2ccc(F)cc2)n1)Nc1cccc(S(=O)(=O)N2CCCC2)c1	20.6µM*	i	-24.6%	u	-14.8%	u
CCN(CC)S(=O)(=O)c1ccc(C)c(NC(=O)CN(C)C)c1	-6.3%	i	-1.6%	-14.1%	0.2%	i
CC(C)CC(=O)Nc1ccc(-c2cn3cccnc3n2)cc1	-26.6%	i	-4.7%	-17.8%	-7.2%	i
CC(C)[C@H]1COCCS(=O)(=O)N1Cc1ccccc1	u	i	-0.4%	10µM*!	-1.9%	i
COC(=O)c1cccc(Nc2nc(-c3cccnc3)nc3ccccc23)c1	u	u	-10.1%	9.2µM*	-12.0%	i
COc1cc2c(cc1NC(=O)C(Cl)Cl)-c1ccc(NC(=O)C(Cl)Cl)cc1C2	8.2µM*	14.6µM*	u	8.2µM*	13µM*	u
SMILES	DT40 TDP1 CPT	KB-V1 cytotox	HT1080-NT tox	DT40 TDP1 no CPT	HT1080 IDH1KD tx	KB-3-1 cytotox
CC(C)COc1ccc(-c2nn(-c3ccccc3)cc2CO)cc1	20.6µM*	i	-1.6%	u	-8.3%	i
Cc1ccc(NS(=O)(=O)c2cc(C(=O)Nc3cccnc3)ccc2C)cc1	0.4%	i	-0.5%	u	2.1%	i
CCn1c(C)nc2cc(C(=O)NN=C(C)c3ccc(C#N)cc3)ccc21	5.2%	i	-9.9%	-19.2%	-1.4%	i
CCc1c(C)nc2ncnn2c1N1CCCC(C(=O)NCc2cccs2)C1 (configuration not stated)	u	16.4µM*	-13.9%	13µM*	2.4%	u
CC[n+]1cccc(Br)c1	8.0%	i	x	-1.8%	x	i
COC(=O)c1c(NC(=O)CN2CCCc3ccccc32)sc(C)c1C	20.6µM*	u	-5.7%	u	-22.3%	i
CCOC(=O)C1CCCN(C(=O)c2nn(-c3ccc(C)cc3)c(=O)c3c2c2ccccc2n3C)C1 (configuration not stated)	u	i	x	u	x	i
CCCCN1C(=O)CN(C2CCCCCC2)C(=O)C1c1ccc(OCCC)c(OC)c1 (configuration not stated)	11.6µM*	x	x	u	x	x
CCC(=O)Nc1ccc(C)cc1-c1nc2ccccc2n(CC(=O)c2ccc(C)cc2)c1=O	u	i	x	-19.5%	x	i
COc1cc(/C=N/NC(=O)C2C3CCCCC32C)cc(Br)c1O (configuration not stated)	-14.2%	i	-9.6%	-1.6%	-4.7%	i
O=C(O)CCCC(=O)Nc1cccc(-c2nc3ccccc3[nH]2)c1	-6.9%	i	-2.3%	-6.4%	1.3%	i
COc1ccc(C(=O)N/N=C/c2ccccc2OC(=O)c2ccccc2)cc1	0.581µM*	13µM*	4.61µM*	0.517µM*	4.11µM*	18.4µM*
C=CCc1cc(Cl)ccc1OCCn1ccnc1	-33.7%	i	-7.1%	u	-23.6%	i
